# According to PubChem BioAssay (NCI):
# About 83,000 compounds went through this panel and 20% of them were active in at least one assay; those are over-represented in the sample as a whole.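 Values shown are percent growth following 48 h exposure of cells in 96-well plates to a single concentration of compound; below 10 was considered active.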 Unmarked numbers belong to inactive results. Calls of active or inactive are those of the source.
# Test system: MALME-3M melanoma
# Test: NCI-60 one-dose screen, 48 h (100 = growth as untreated, 0 = no growth, -100 = all killed)
# Details: 10 µM
row,Structure (SMILES),growth
1,CC(C)[N+]1(C)C2CC[C@@H]1CC(OC(=O)C(CO)c1ccccc1)C2 (stereo not given in full),103%
2,Cc1c2c[n+](C(C)C)ccc2c(C)c2c1[nH]c1ccccc12,-25.6% (active)
3,Cc1ccc(-n2c(C)nn3c(=O)c4c5c(sc4nc23)CN(C)CC5)cc1,93.7%
4,CCCCCCCCCCCCCCCCCC[n+]1ccc2c(C)c3c(c(C)c2c1)c1cc(O)ccc1n3CC,-55.2% (active)
5,Cc1c2cnccc2c(C)c2c1c1cc(O)ccc1n2C(C)C,-17.9% (active)
6,COc1ccc(C(=O)CSc2nc(-c3cc(OC)ccc3OC)cc(-c3ccc(OC)cc3)c2C#N)cc1,110%
7,CCn1c2ccc(O)cc2c2c(C)c3c[n+](C)ccc3c(C)c21,-20.4% (active)
8,Cc1ccccc1N1C(=O)c2cc(S(N)(=O)=O)c(Cl)cc2NC1C (stereo not given),103%
9,N#Cc1c(-c2ccc(Cl)cc2)cc(-c2cc(O)ccc2O)nc1N,30.2%
10,CN1CCc2c(sc3nc4n(-c5ccc(Cl)cc5)c(=O)[nH]n4c(=O)c23)C1,98.5%
11,Cn1c2ccccc2c2c3[nH][nH]c(=O)c3c3c4ccccc4[nH]c3c21,92.3%
12,O=C1c2c(c3c4ccccc4n(CCCCCCN4CCOCC4)c3c3[nH]c4ccccc4c23)C(=O)N1O,117%
13,Nc1ccccc1NC(=O)c1ccc(CCCC(=O)Nc2ccc(C3CC3N)cc2)cc1 (stereo not given),21.7%
14,Nc1nc(-c2cccnc2)nc2c1sc(=S)n2-c1ccccc1,112%
15,Nc1cc(-c2ccncc2)c[nH]c1=O,123%
16,COc1cc2c3c(n([C@H]4CCOC4)c(=O)c2cc1OC)-c1cc2c(cc1C3=O)OCO2,78%
17,C=C/C(C)=C/C[C@]1(C)[C@H](C)[C@@H](OC(=O)CCC)[C@H](O)[C@@]23C(=C[C@H](OC)C[C@@H]12)[C@@H](OC(=O)CCC)O[C@H]3OC(C)=O,-63.7% (active)
18,Fc1ccc2[nH]cc(-c3nc(-c4ccsc4)cs3)c2c1,93%
19,CN1CCc2c(sc3nc4n(-c5ccc(Cl)cc5)cnn4c(=O)c23)C1,97%
20,O=C(CCCNC(=O)c1nc(-c2ccccc2)n(-c2ccccc2)n1)NO,99.4%

row,Structure (SMILES),growth
1,Nc1ccc(-c2cccs2)cc1NC(=O)c1ccc(CCCC(=O)Nc2ccc(C3CC3N)cc2)cc1 (stereo not given),75.1%
2,CCOC(=O)c1sc2ncnc(Nc3ccc(NC(=O)Nc4ccc(Cl)cc4)cc3)c2c1C,26.4%
3,CCNc1nc(C(F)(F)F)nc2c1sc(=S)n2-c1ccccc1,144%
4,COc1ccc([C@H]2[C@H](C(=O)Nc3cccnc3)c3ccccc3C(=O)N2c2ccccc2)cc1,108%
5,O=C(CCCCNC(=O)c1nc(-c2ccccc2)n(-c2ccccc2)n1)NO,23.5%
6,COc1cc(CNC(=O)C2CSC3(C)c4ccccc4C(=O)N23)cc(OC)c1OC (stereo not given),109%
7,COc1cc2c3c(n(C4CCNCC4)c(=O)c2cc1OC)-c1cc2c(cc1C3=O)OCO2,-68.4% (active)
8,C[C@@H](O)[C@H]1C(=O)N2C(C(=O)O)=C(SC3CN[C@H](C(=O)N(C)C)C3)[C@H](C)[C@H]12 (stereo not given in full),92.9%
9,COc1cc2c3c(n([C@@H]4CCOC4)c(=O)c2cc1OC)-c1cc2c(cc1C3=O)OCO2,75.6%
10,CCOC(=O)c1sc2ncnc(Nc3ccc4c(cnn4C(=O)Nc4ccc(C)c(Cl)c4)c3)c2c1C,91.1%
11,CN1C(C(=O)Nc2ccccn2)=C(O)c2sc(Cl)cc2S1(=O)=O,102%
12,CCCN1CN2C(=O)N3CN(CCC)CN4C(=S)N(C1)C2C34 (stereo not given),112%
13,COc1ccc(-c2cc(-c3cc(OC)ccc3OC)nc(N)c2C#N)cc1,36.9%
14,c1cncc(-c2csc(-c3c[nH]c4ccccc34)n2)c1,78.8%
15,c1cnc2[nH]cc(-c3nc(-c4ccsc4)cs3)c2c1,121%
16,COc1ccc(-c2nn(-c3cccc(Cl)c3)cc2C=C(C#N)C#N)cc1,17.7%
17,CCOC(=O)c1sc2ncnc(Nc3ccc4c(cnn4C(=O)Nc4ccccc4)c3)c2c1C,32.7%
18,CCCCCC(=O)O[C@]1(C(C)=O)CCC2C3CCC4=CC(=O)CC[C@]4(C)C3CC[C@@]21C (stereo not given in full),62.1%
19,CCn1cc(CNc2ccc(C(=O)Nc3ccc4ccccc4c3)cc2)c(C)n1,62.5%
20,O=c1[nH]c(=O)n(C2C[C@H](O)[C@@H](CO)O2)cc1C(F)(F)F (stereo not given in full),107%

# Test system: MDA-MB-231 breast
# Test: as above
# Details: 10 µM
row,Structure (SMILES),growth
1,CC(C)[N+]1(C)C2CC[C@@H]1CC(OC(=O)C(CO)c1ccccc1)C2 (stereo not given in full),98.8%
2,Cc1c2c[n+](C(C)C)ccc2c(C)c2c1[nH]c1ccccc12,35.3%
3,Cc1ccc(-n2c(C)nn3c(=O)c4c5c(sc4nc23)CN(C)CC5)cc1,96.3%
4,CCCCCCCCCCCCCCCCCC[n+]1ccc2c(C)c3c(c(C)c2c1)c1cc(O)ccc1n3CC,19%
5,Cc1c2cnccc2c(C)c2c1c1cc(O)ccc1n2C(C)C,9.51% (active)
6,COc1ccc(C(=O)CSc2nc(-c3cc(OC)ccc3OC)cc(-c3ccc(OC)cc3)c2C#N)cc1,102%
7,CCn1c2ccc(O)cc2c2c(C)c3c[n+](C)ccc3c(C)c21,71.7%
8,Cc1ccccc1N1C(=O)c2cc(S(N)(=O)=O)c(Cl)cc2NC1C (stereo not given),119%
9,N#Cc1c(-c2ccc(Cl)cc2)cc(-c2cc(O)ccc2O)nc1N,-5.89% (active)
10,CN1CCc2c(sc3nc4n(-c5ccc(Cl)cc5)c(=O)[nH]n4c(=O)c23)C1,120%
11,Cn1c2ccccc2c2c3[nH][nH]c(=O)c3c3c4ccccc4[nH]c3c21,19.8%
12,O=C1c2c(c3c4ccccc4n(CCCCCCN4CCOCC4)c3c3[nH]c4ccccc4c23)C(=O)N1O,48.5%
13,Nc1ccccc1NC(=O)c1ccc(CCCC(=O)Nc2ccc(C3CC3N)cc2)cc1 (stereo not given),47.5%
14,Nc1nc(-c2cccnc2)nc2c1sc(=S)n2-c1ccccc1,65.2%
15,Nc1cc(-c2ccncc2)c[nH]c1=O,115%
16,COc1cc2c3c(n([C@H]4CCOC4)c(=O)c2cc1OC)-c1cc2c(cc1C3=O)OCO2,91.8%
17,C=C/C(C)=C/C[C@]1(C)[C@H](C)[C@@H](OC(=O)CCC)[C@H](O)[C@@]23C(=C[C@H](OC)C[C@@H]12)[C@@H](OC(=O)CCC)O[C@H]3OC(C)=O,-62.7% (active)
18,Fc1ccc2[nH]cc(-c3nc(-c4ccsc4)cs3)c2c1,79.5%
19,CN1CCc2c(sc3nc4n(-c5ccc(Cl)cc5)cnn4c(=O)c23)C1,98.7%
20,O=C(CCCNC(=O)c1nc(-c2ccccc2)n(-c2ccccc2)n1)NO,103%

row,Structure (SMILES),growth
1,Nc1ccc(-c2cccs2)cc1NC(=O)c1ccc(CCCC(=O)Nc2ccc(C3CC3N)cc2)cc1 (stereo not given),47.1%
2,CCOC(=O)c1sc2ncnc(Nc3ccc(NC(=O)Nc4ccc(Cl)cc4)cc3)c2c1C,23.8%
3,CCNc1nc(C(F)(F)F)nc2c1sc(=S)n2-c1ccccc1,85.1%
4,COc1ccc([C@H]2[C@H](C(=O)Nc3cccnc3)c3ccccc3C(=O)N2c2ccccc2)cc1,95.9%
5,O=C(CCCCNC(=O)c1nc(-c2ccccc2)n(-c2ccccc2)n1)NO,86.2%
6,COc1cc(CNC(=O)C2CSC3(C)c4ccccc4C(=O)N23)cc(OC)c1OC (stereo not given),98.3%
7,COc1cc2c3c(n(C4CCNCC4)c(=O)c2cc1OC)-c1cc2c(cc1C3=O)OCO2,-69.1% (active)
8,C[C@@H](O)[C@H]1C(=O)N2C(C(=O)O)=C(SC3CN[C@H](C(=O)N(C)C)C3)[C@H](C)[C@H]12 (stereo not given in full),99.6%
9,COc1cc2c3c(n([C@@H]4CCOC4)c(=O)c2cc1OC)-c1cc2c(cc1C3=O)OCO2,91%
10,CCOC(=O)c1sc2ncnc(Nc3ccc4c(cnn4C(=O)Nc4ccc(C)c(Cl)c4)c3)c2c1C,96.5%
11,CN1C(C(=O)Nc2ccccn2)=C(O)c2sc(Cl)cc2S1(=O)=O,105%
12,CCCN1CN2C(=O)N3CN(CCC)CN4C(=S)N(C1)C2C34 (stereo not given),98.6%
13,COc1ccc(-c2cc(-c3cc(OC)ccc3OC)nc(N)c2C#N)cc1,56.3%
14,c1cncc(-c2csc(-c3c[nH]c4ccccc34)n2)c1,73.5%
15,c1cnc2[nH]cc(-c3nc(-c4ccsc4)cs3)c2c1,85.6%
16,COc1ccc(-c2nn(-c3cccc(Cl)c3)cc2C=C(C#N)C#N)cc1,-40.3% (active)
17,CCOC(=O)c1sc2ncnc(Nc3ccc4c(cnn4C(=O)Nc4ccccc4)c3)c2c1C,37.2%
18,CCCCCC(=O)O[C@]1(C(C)=O)CCC2C3CCC4=CC(=O)CC[C@]4(C)C3CC[C@@]21C (stereo not given in full),29.1%
19,CCn1cc(CNc2ccc(C(=O)Nc3ccc4ccccc4c3)cc2)c(C)n1,83.8%
20,O=c1[nH]c(=O)n(C2C[C@H](O)[C@@H](CO)O2)cc1C(F)(F)F (stereo not given in full),107%
